Calls of active or inactive are those of the source.
Columns and labels:
[1] = compound effects on lung adenocarcinoma cell viability – A549, calcein-AM fluorescence, 48 h, basal, profiling panel (AID 1162); settings: higher = more signal
[2] = compound effects on differentiated 3T3-L1 adipocyte viability – cell-based, 3T3-L1 adipocytes, calcein-AM fluorescence, 48 h, basal, profiling panel (AID 1163); settings: 3T3-L1 adipocytes viability, higher = more signal
[3] = compound effects on hepatocellular carcinoma cell viability – HepG2, calcein-AM fluorescence, 48 h, basal, profiling panel (AID 1164); settings: higher = more signal
[4] = compound effects on multiple myeloma cell viability – MM1S, calcein-AM fluorescence, 48 h, basal, profiling panel (AID 1165); settings: higher = more signal;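 further: viability of MM1S multiple myeloma cells under basal unstimulated conditions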
[5] = calcein-AM signal in unstimulated myeloma cells – cell-based, calcein-AM fluorescence, 48 h, PK04 Diversity Set, profiling panel (AID 1166); settings: RPMI8226 myeloma viability, higher = more signal;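 further: cells grown under basal conditions without added stimulus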
[6] = JC-1 mitochondrial signal, unstimulated HepG2 cells – cell-based, JC-1 fluorescence, 24 h, 100 nL compound, profiling panel (AID 1167); settings: HepG2 mitochondrial potential, higher = more signal
[7] = JC-1 mitochondrial signal, unstimulated adipocytes – cell-based, JC-1 fluorescence, 3T3-L1 adipocytes, 24 h, 100 nL compound, profiling panel (AID 1168); settings: JC-1 mitochondrial fluorescence, higher = more signal, called active from +8 up or from −8 down
[8] = JC-1 mitochondrial signal, unstimulated myeloma cells – cell-based, JC-1 fluorescence, RPMI8226, 24 h, 100 nL compound, profiling panel (AID 1169); settings: JC-1 mitochondrial potential fluorescence, higher = more signal
[9] = JC-1 mitochondrial signal, unstimulated MM1S myeloma – cell-based, JC-1 fluorescence, 24 h, 100 nL compound, profiling panel (AID 1170); settings: MM1S mitochondrial potential, higher = more signal
[10] = resazurin metabolic signal in A549 cells – cell-based, resazurin fluorescence, 24 h, PK04 Diversity Set, profiling panel (AID 1171); settings: A549 viability, higher = more signal, called active from +8 up or from −8 down
Further: test concentration not given here.

Structure (SMILES)	z-score [1]	z-score [2]	z-score [3]	z-score [4]	z-score [5]	z-score [6]	z-score [7]	z-score [8]	z-score [9]	z-score [10]
CN(C)CCCCNC(=O)[C@H]1C[C@H]2C(=O)N[C@@H](CCCCN(C)C)C(=O)N2[C@H]1c1ccc(O)cc1	0.897	0.613	0.218	0.428	1.26	0.754	0.903 (inactive)	-0.623	-0.379	1.2 (inactive)
COc1ccc([Si](C)(C)[C@H]2[C@H](CC(=O)N(CCO)Cc3ccccc3)O[C@@]3(C(=O)N(Cc4cccc(N5CCCCC5=O)c4)c4ccccc43)[C@@H]2C)cc1	-0.166	1.19	-1.16	-0.391	-4.18	0.553	1.65 (inactive)	-0.981	-1.61	-1.91 (inactive)
C=C(COC)/C(=C/C[C@@H](OC(C)=O)c1cccc(OCCO)c1)c1cnc2ccccc2c1	0.37	1.35	-0.705	-0.588	-0.461	0.902	-0.0217 (inactive)	0.0629	0.627	-0.736 (inactive)
CCCC1(C(=O)OC)C=C2C(=C(C(C)C)C(=O)C2C)CN1 (stereo not given)	-1.47	0.273	-0.0319	0.313	-0.316	-1.45	-1.43 (inactive)	-0.613	-0.458	-0.898 (inactive)
COC(=O)C(CC#Cc1ccc2c(c1)[C@]1(C(=O)N2)[C@H](c2ccccc2OCCO)N2[C@H](c3ccccc3)[C@H](c3ccccc3)OC(=O)[C@H]2[C@@H]1C(=O)N1CCN(c2ncccn2)CC1)C(=O)OC	-0.071	-1.46	0.496	-3.23	-4.35	-0.735	0.181 (inactive)	-1.11	-1.92	0.103 (inactive)
COC(=O)C(CC#Cc1ccc2c(c1)[C@]1(C(=O)N2)[C@H](C(N)=O)[C@H]2C(=O)O[C@H](c3ccccc3)[C@H](c3ccccc3)N2[C@@H]1c1ccccc1OCCO)C(=O)OC	-0.782	-0.436	-4.23	-3.4	-4.62	-0.82	4.3 (inactive)	-1.18	-2.2	-2.83 (inactive)
CCOC(=O)C1=C[C@@H](C(C)(C)C)N(S(=O)(=O)c2ccc(C)cc2)[C@H]1c1ccc(OC)cc1	0.279	-0.276	-0.778	-1.04	-1.23	4.09	-0.305 (inactive)	-0.589	-0.676	2.62 (inactive)

— PubChem BioAssay
